In the library only some 0.52% were active in any assay of this set; here they are far more common.
Eya2 inh: qHTS Assay for Inhibitors of the Phosphatase Activity of Eya2; 330,000 tested, 0.006% active; Protein phosphatase EYA2 (Homo sapiens), O00167; recombinant Eya2, OMFP fluorescence dephosphorylation (OMFP is methylfluorescein phosphate); AID 488837, 2010; Potency, µM (top dose mostly 76.9 µM), hits mostly inhibitors
Target sequence (O00167 whole entry, looked up): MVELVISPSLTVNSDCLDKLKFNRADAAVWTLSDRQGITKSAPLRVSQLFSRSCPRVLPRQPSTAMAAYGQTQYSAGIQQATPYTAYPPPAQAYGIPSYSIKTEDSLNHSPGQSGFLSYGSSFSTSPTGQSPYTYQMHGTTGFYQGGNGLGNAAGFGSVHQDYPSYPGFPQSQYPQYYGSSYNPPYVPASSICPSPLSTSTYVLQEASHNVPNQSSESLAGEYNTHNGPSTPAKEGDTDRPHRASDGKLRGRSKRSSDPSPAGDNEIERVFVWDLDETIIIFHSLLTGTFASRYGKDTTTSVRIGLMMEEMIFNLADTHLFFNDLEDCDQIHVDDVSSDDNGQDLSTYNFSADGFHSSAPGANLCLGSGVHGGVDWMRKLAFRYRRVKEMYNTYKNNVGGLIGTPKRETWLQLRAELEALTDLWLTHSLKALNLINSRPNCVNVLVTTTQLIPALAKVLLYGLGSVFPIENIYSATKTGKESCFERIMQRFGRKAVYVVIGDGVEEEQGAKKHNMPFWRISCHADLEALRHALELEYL
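Eya2 (0.2 uM) preincubated 10 min at ambient with compound, then OMFP substrate added at 50 uM; 10 min reaction in 50 mM HEPES pH 7.5, 50 mM NaCl, 5 uM MgCl2, 0.05% BSA, 1 mM DTT. Fluorescence read at Ex 485/Em 525 nm.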
uPA generation: qHTS for Inhibitors of Cell Surface uPA Generation; cell surface uPA generation assay, qHTS; Potency, µM (highest dose often 38.3 µM), hits mostly inhibitors; 330,000 tested, 0.31% active; active = well fitted inhibition curve with a large enough effect; inconclusive = small, poorly fitted or top-dose-only effect; inactive = no such curve, though single readings can be large or run the other way; tested in mouse RAW 264.7 cells; also: nearly all actives have a fitted effect of over 55% in size
USP2a block: qHTS Assay for Inhibitors of Ubiquitin-specific Protease USP2a Using CHOP2 as the Reporter; USP2 core, Ub-CHOP2 coupled fluorogenic reporter, 485/531; Potency, µM (series often up to 38.3 µM), hits mostly inhibitors; 330,000 tested, 0.01% active; AID 463254, 2010
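USP2 core (10nM final) preincubated 30min RT with compound in 20mM Tris-HCl pH 8.0, 2mM CaCl2, 2mM beta-mercaptoethanol, 0.05% CHAPS; 25nM Ub-CHOP2 plus 25nM reporter substrate added, fluorescence (Ex485/Em531) read after 60min.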
KAT2A inh: qHTS Assay for Inhibitors of GCN5L2 | Histone acetyltransferase KAT2A (Homo sapiens), Q92830 | GCN5L2 HAT assay, ThioGlo1 CoA-SH fluorescence | Potency, µM (highest dose often 58.9 µM), most hits filed as inhibitors | 390,000 tested, 0.21% active
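qHTS, 1536-well. 20nM enzyme, pH 7.5 HEPES/EDTA/Tween-20 buffer; 15 min compound preinc., RT. Start: 75uM H3(1-25), 70uM AcCoA, 50uM ThioGlo1. Read Ex340/Em540 at t=0 (autofluorescence flag) and t=20 min.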
RGS4 inh: Inhibitors of Regulator of G Protein Signaling (RGS) 4: qHTS; Regulator of G-protein signaling 4 (Homo sapiens), P49798; Transcreener GDP fluorescence polarization, RGS4-accelerated GTP hydrolysis; Potency, µM (titrated, usually from 114 µM), most hits filed as inhibitors; 390,000 tested, 0.039% active; also: nearly all actives have a fitted effect of over 75% in size
Target sequence (P49798 whole entry, looked up): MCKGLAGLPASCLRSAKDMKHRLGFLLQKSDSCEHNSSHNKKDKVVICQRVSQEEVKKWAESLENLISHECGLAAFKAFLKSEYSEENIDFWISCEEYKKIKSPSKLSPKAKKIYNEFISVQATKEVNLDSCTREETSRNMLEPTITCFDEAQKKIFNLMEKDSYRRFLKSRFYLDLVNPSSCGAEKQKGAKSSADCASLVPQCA
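MLSMR compounds (23 nl, pin-transferred) preincubated 10 min at room temperature with a 500nM (2x) first reagent, then RGS4 at 900nM (2x) plus Transcreener GDP mix added; fluorescence polarization (620/688 nm) read before and after 90 min at 30 °C.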
BCR signal inh: qHTS Assay to Find Inhibitors of Chronic Active B-Cell Receptor Signaling; AID 493014, 2011; 340,000 tested, 0.05% active; Potency, µM (highest dose often 46.1 µM), hits mostly inhibitors; ABC-DLBCL IkBa-CBG/CBR reporter, luminescence ratio, 4 h; active = well fitted inhibition curve with a large enough effect in the signal ratio, with a control signal flat, not every such curve was filed as active; inconclusive = small, poorly fitted or top-dose-only effect, or effect the other way, or a change in a side signal; the % refers to the signal ratio
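TMD8 human ABC-DLBCL cells with doxycycline-inducible IκBα–green luciferase fusion and unfused red luciferase, in 0.5% FBS medium; compounds up to 46 uM, 4 h at 37C. Green/red luminescence ratio, filter-overlap corrected, fitted to concentration-response curves.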
Hits are given with their value; 0 = inactive; ? = inconclusive; - = no result given; ! = not active in a repeat; [ ] = dose if it differs, or a comment. Unless noted, calls follow the shape of the dose curve; as a rule, active = well fitted curve in the direction sought with a large enough effect; inconclusive = small, poorly fitted or top-dose-only effect, or another doubt; inactive = no such curve, though single readings can be large; an effect the other way counts as inactive or inconclusive.

SMILES	Eya2 inh	uPA generation	USP2a block	KAT2A inh	RGS4 inh	BCR signal inh
Cc1ccc(O)c(N=Nc2nccs2)c1	0	2.24µM	0	0	0	?
CCN(CC)CCCCNc1ncc2cc(-c3cc(OC)cc(OC)c3)c(NC(=O)NC(C)(C)C)nc2n1	0	7.1µM	0	0	0	?
CCOc1ccc(/C=N/NC(=O)c2c(C)n(C)c3ccc(OC)cc23)cc1	0	0	0	0	0	0
COCCN(CCOC)C(=O)c1cc2c(=O)n3ccccc3nc2s1	0	-	0	18µM	0	?
CCN(CC)CCNC1=NCCn2c1cc1cc(OC)ccc12	0	0	0	0	0	0
O=C(c1ccc2c3n(nc2c1)-c1ccccc1CO3)N1CCCCC1	0	4.5µM	0	?	0	0
CC(C)(C)OC(=O)NCCCCCNC(=O)c1[nH]cnc1C(=O)Nc1ccc(Cl)cc1	0	6.3µM	0	0	0	?
Cc1cccc(-c2noc(-c3ccc(NCc4ccccc4)c([N+](=O)[O-])c3)n2)c1	-	-	-	0	0	-
Clc1ccc(-c2cn3c(n2)-c2ccccc2C3)cc1Cl	0	10µM	0	0	0	0
Cc1ccc(OCC(=O)Nc2ccc3nc(SCCOc4ccccc4)sc3c2)cc1	-	-	-	0	0	-
O=C(COc1ccc2c(c1)oc(=O)c1ccccc12)N[C@@H](Cc1c[nH]c2ccccc12)C(=O)O	0	0	0	25µM	0	0
C=CC[n+]1ccc(/C=C2\C=Cc3cc(C)ccc3N2CC)c2ccccc21	?	2.5µM	0	0	0	?
Cc1ccc2c(c1)C1C=CCC1C(C(=O)O)N2 (centres undefined)	0	-	0	25µM	-	0
O=C(O)c1cccc(-n2cccc2/C=C2/NC(=O)N(c3ccc(Cl)cc3)C2=O)c1	0	0	?	8.9µM	?	?
CCc1ccc(OC(C)C(=O)N2CCC(c3nc4ccccc4s3)CC2)cc1 (centres undefined)	-	-	-	0	0	-
O=C(Nc1nc2n(n1)C(c1ccccc1)C=C(c1ccc(Cl)cc1)N2)c1ccco1 (centres undefined)	-	-	-	0	?	-
CCCCCCCC/C=C\CCCCCCCC(=O)NCc1ccc(O)c(OC)c1	0	-	-	0	0	-
O=c1cc(-c2ccc(O)cc2)oc2ccc3ccccc3c12	0	0.89µM	0	0	0	?
CC1=CC(C)(C)N(S(=O)(=O)c2ccc(F)cc2)c2ccc(C)cc21	0	?	0	0	0	?
Nc1ccc2nc(-c3ccc(Cl)cc3)[nH]c2c1	0	4.5µM	0	?	?	0
CCC1=C[C@@H]2CN(C1)Cc1c([nH]c3ccccc13)[C@@](C(=O)OC)(c1cc3c(cc1OC)N(C)[C@@H]1[C@@](O)(C(=O)OC)[C@H](OC(C)=O)[C@]4(CC)C=CCN5CC[C@]31[C@@H]54)C2	-	-	-	0	-	-
NC(C(=O)O)C(O)c1ccc(O)c(O)c1 (centres undefined)	-	-	-	14µM	-	-
CCCCCCCCCC(=O)NO	-	-	-	0	-	-
COc1ccccc1OC(C)C(=O)N1CCN(CCc2ccccn2)CC1 (centres undefined)	-	-	-	0	0	-
COc1ccc(-c2cc3ccc(O)c(CN4CCCC4)c3oc2=O)cc1OC	-	-	-	14µM	0	-
SMILES	Eya2 inh	uPA generation	USP2a block	KAT2A inh	RGS4 inh	BCR signal inh
Cc1ccc(SCC(=O)NCCN2C(=O)CSC2=O)cc1C	0	0	0	0	0	0
Cc1ccc2c(c1)C1C=CCC1C(C(=O)NCCCN1CCOCC1)N2 (centres undefined)	-	0	-	-	0	-
c1ccn2cc(-c3ccc4c(c3)OCCO4)nc2c1	0	3.2µM	0	0	0	?
Nc1ccc2nc(-c3cc(Cl)c(N)c(Cl)c3)[nH]c2c1	0	0	0	0	0	?
COc1ccc(C=O)cc1OS(=O)(=O)c1ccc(NC(C)=O)cc1	0	0	0	0	0	18µM
COc1cc(CNC(=O)c2sc3ncccc3c2-n2cccc2)cc(OC)c1OC	-	-	-	0	0	-
Cc1noc(C)c1C(=O)Nc1nc2ccc(S(C)(=O)=O)cc2s1	0	5.01µM	0	0	0	?
OC[C@@H]1[C@@H](c2ccc(Cl)cc2)C(c2cccc(Cl)c2)=NN1c1ccccc1	0	?	0	28µM!	0	?
NC(=O)c1ccc2c(=O)n3c(-c4cc(Cl)c(N)c(Cl)c4)csc3nc2c1	0	5µM	0	0	?	0
COCCNC(=O)CSc1cn(CC(=O)N2CCCCCC2)c2ccccc12	-	-	-	0	0	-
CCn1nc(-c2ccc(C)cc2)nc2c(=O)n(C)c(=O)nc1-2	-	-	-	-	0	-
COc1ccc(N(C(=O)CCl)C(C(=O)NCCc2ccccc2)c2cccs2)cc1Cl (centres undefined)	0	4µM	0	0	0	?
COc1c(CC=C(C)C)cc(C2CC(=O)c3c(O)cc(O)cc3O2)cc1CC=C(C)C (centres undefined)	0	7.9µM	0	?	0	?
CCN(CC)C(=O)c1cc2c(=O)n3ccccc3nc2s1	0	0	0	0	0	0
CC1(C)CC(=O)C2=C(C1)NC(Nc1nc3ccccc3o1)=NC2c1cccc(F)c1 (centres undefined)	-	-	-	-	0	-
CC(=O)NCCNc1ncnc2ccc(-c3ccc(C(=O)N(C)C)cc3)cc12	-	-	-	0	-	-
CC(C)[C@H](NC(=O)[C@H](CCC(N)=O)NC(=O)CNC(=O)[C@@H]1CCCN1C(=O)[C@H](Cc1ccc(O)cc1)NC(=O)CN)C(=O)O	-	-	-	0	-	-
Cc1cc(O)c(C=O)c2c1C(=O)Oc1c(CO)c(O)c3c(c1O2)C(O)OC3=O (centres undefined)	0	0	?	16µM	0	0
CC(C)(Sc1ccc(CCN(CCCCC2CCCCC2)C(=O)NC2CCCCC2)cc1)C(=O)O	0	0	0	12.6µM	26.7µM!	0
CCOc1ccc(N(CC(=O)Nc2ccccc2Cl)S(C)(=O)=O)cc1	0	10µM	0	0	0	0
Cc1ccc(Sc2ncccc2[N+](=O)[O-])cc1	0	0	0	0	0	0
CC(=O)c1ccc2c(c1)C1C=CCC1C(C(=O)O)N2 (centres undefined)	0	0	11µM	?	?	0
C[C@@H](CO)NC(=O)c1ccc2c3n(nc2c1)-c1ccccc1CO3	0	1.1µM	0	0	0	0
COc1cccc(CNC(=O)c2ccc3c(c2)c(C)c(C)n3Cc2ccccc2)c1OC	-	-	-	0	0	-
COc1ccc(NC(=O)C2=CC(c3ccc(C)cc3)=NS(=O)(=O)N2C)cc1OC	0	0	0	?	0	0
Fc1ccc(-n2cc(-c3ccccc3)c3c(NC4CCCCC4)ncnc32)cc1	-	-	-	0	0	?
COc1cc(-c2nn3c(C4CCCCC4)nnc3s2)cc(OC)c1OC	0[15.4 µM]	0	0	0	0	?

Compound activity (PubChem BioAssay)
